Drawing on PubChem BioAssay (EPA / NIEHS), this text covers outcome and AC50 for 40 molecules.

The source made the active and inactive calls. Rule for the calls: active = hit-call score of the fitted dose curve at least 0.9, where 1 is the maximum; inactive = score below 0.9.

The nature of the assay: ATG_M_19_CIS: Attagene CIS-FACTORIAL HepG2 Assay for M19 Transcription Factor (Internal Marker) (AID 2282939). The settings on record: HepG2 Attagene CIS-FACTORIAL M19 internal marker reporter; actives raise or lower the signal. Here is the method:
ATG_CIS is a cell-based, multiplexed-readout assay that uses HepG2, a human liver cell line, with measurements taken at 24 hours after chemical dosing in a 24-well plate.ATG_M_19_CIS is one of 52 assay component(s) measured or calculated from the ATG_CIS assay. It is designed to make measurements of mRNA induction, a form of inducible reporter, as detected with fluorescence intensity signals by Reverse transcription polymerase chain reaction (RT-PCR) and Capillary electrophoresis technology.Data from the assay component ATG_M_19_CIS was analyzed into 1 assay endpoint. This assay endpoint, ATG_M_19_CIS, was analyzed with bidirectional fitting relative to DMSO as the negative control and baseline of activity. Using a type of inducible reporter, measures of mRNA for gain or loss-of-signal activity can be used to understand the background control at the transcription factor-level as they relate to the gene . Furthermore, this assay endpoint can be referred to as a secondary readout, because this assay has produced multiple assay endpoints where this one serves a background control function. To generalize the intended target to other relatable targets, this assay endpoint is annotated to the background measurement intended target family, where the subfamily is internal marker.
Human liver HepG2 cells are transiently transfected with multiple reporter transcription units (MRTUs) in 6-well plates using FuGene 6 reagent (Roche; 3 ml FuGene/1 mg DNA). The MRTU constructs are regulated by a cis-regulating element (promoter). […] A major difference between the CIS and TRANS system is that in CIS activities of endogenous TFs are measured, whereas the TRANS assay evaluates changes in activities of exogenous, chimeric NR-Gal4 proteins. […] At the end of 24 hour incubation, total RNA was isolated using TriZol reagent (Invitrogen). The isolated RNA is then reverse-transcribed using oligo(dT) primer and Mo-MLV reverse transcriptase (Invitrogen) with DNAse I (Ambion) treatment for 30 min. The one-tenth of the produced cDNA was amplified by PCR using Taq DNA polymerase (Invitrogen) and two reporter sequence-specific primers. The PCR products were fluorescently labeled by primer extension with 6-arboxyfluorescein (6-FAM) 5'-labeled reporter sequence-specific primer (2 min at 95 C, 20 s at 68 C and 10 min at 72 C) and these products were digested with 5U of HpaI (New England Biolabs) for 2h at 37 C. The fragments were purified using Qiaquick PCR columns (Qiagen), analyzed on an ABI 3130xL genetic analyzer (Applied Biosystems) with peak positions identified by using a set of X-rhodamine (ROX)-labeled MapMarker1000 molecular weight standards (BioVentures). The raw capillary electrophoresis data was processed using Attagraph software (Attagene).
Take `OCc1cccc(Oc2ccccc2)c1`: the result was inactive.
With `CCCCC(CC)COC(C)=O` (stereo not given), the outcome was inactive.
Still for that read-out and setting: with `COc1ccc(N=Nc2cc(C)c(N=Nc3ccc(S(=O)(=O)O)cc3)cc2OC)cc1` the entry was “inactive”.
As usually defined, the AC50 is the concentration at which the activity in the assay is half-maximal. Consider `Clc1ccc(C(c2ccccc2Cl)C(Cl)Cl)cc1` (stereo not given), for which the AC50 was 100 µM (active).
As to `Cc1cc(C)nc(NS(=O)(=O)c2ccc(N)cc2)n1`, the outcome was inactive.
In the case of `CCCCCCCCCCCCN1CCCCCC1=O`, the result was inactive.
The same measure, in the same setting: with `CCOC(=O)[C@@H](C)Oc1ccc(Oc2nc3ccc(Cl)cc3o2)cc1` the entry was “inactive”.
Consider `C[Si]1(C)O[Si](C)(C)O[Si](C)(C)O1`, for which the result was inactive.
Same read-out and setting: with `CCCCCCCC(=O)OCC(O)CO` (stereo not given) the entry was “inactive”.
On the same count and under the same terms, next, `NCC1CCCC(CN)C1` (stereo not given): “inactive”; `CCOc1ccc(N=Nc2ccc(C=Cc3ccc(N=Nc4ccc(OCC)cc4)cc3S(=O)(=O)O)c(S(=O)(=O)O)c2)cc1`: “inactive”; `Cc1cc(=O)oc2cc(N(C)C)ccc12`: “inactive”.
On the same count and under the same terms, with `COc1ccc(COC(C)=O)cc1` the entry was “inactive”; with `C=C1C[C@]23C[C@@]1(O)CC[C@H]2[C@@]12C=C[C@H](O)[C@@](C)(C(=O)O1)[C@H]2[C@@H]3C(=O)O`, “inactive”; with `COC(=O)Nc1ccc(Cl)c(Cl)c1`, “inactive”.
Turning to `CCCC(=O)OCCc1ccccc1`, the result was inactive.
For `Cc1ccc(OC(=O)c2ccccc2O)cc1`, the call was inactive.
The same measure, in the same setting: with `N#Cc1ccc(CC(=O)c2cccc(C(F)(F)F)c2)cc1` the entry was “inactive”; with `CC(=O)CC(=O)Nc1ccccc1`, “inactive”.
On the same count and under the same terms, next, `C=C(C)[C@H]1CC=C(C)C(=O)C1`: “inactive”; `O=C(Nc1ccc2c(c1)Cc1ccccc1-2)C(F)(F)F`: “inactive”; `COC(=O)c1ccc(OC)cc1`: “inactive”.
`CCC(=O)OCCOc1ccccc1`: the outcome was inactive.
The same measure, in the same setting: with `COCCOC(=O)c1ccccc1C(=O)OCCOC` the entry was “inactive”; with `O=C1c2ccccc2C(=O)c2c(O)ccc(O)c21`, “inactive”; with `CC/C=C\CC/C=C/CO`, “inactive”.
Same read-out and setting: next, `O=C1NC2NC(=O)NC2N1` (stereo not given): “inactive”.
For the molecule `CCCCCCCCc1ccc(S(=O)(=O)O)cc1`, the AC50 is 157 µM (active).
For `Cc1[nH]c(=O)c(C#N)cc1-c1ccncc1`, the molecule was classed as inactive.
On the same count and under the same terms, with `CC(C)(CO)[C@@H](O)C(=O)NCCC(=O)O` the entry was “inactive”; with `CC1(C)O[C@@H]2[C@@H](CO[C@@]3(COS(N)(=O)=O)OC(C)(C)O[C@@H]23)O1`, “inactive”.
Still for that read-out and setting: with `Nc1ccc(NCCO)c([N+](=O)[O-])c1` the entry was “inactive”; with `O=P(O)(O)O`, “inactive”.
Still for that read-out and setting: with `CCCCCCCC/C=C\CCCCCCCC(=O)OCC` the entry was “inactive”; with `CC/C=C\CCOC(=O)CC`, “inactive”.
In the case of `C=CC(=O)OCCCC`, the molecule was classed as inactive.
Same read-out and setting: with `CC1(C)C2=CCCC(C)(C)[C@]23CC[C@H]1C3` the entry was “inactive”.
On the same count and under the same terms, next, `CC(C)CC(C)CC(O)CC(C)C` (stereo not given): “inactive”.
With `COC(C)(C)CC(C)=O`, the call was inactive.
The same measure, in the same setting: with `C1CCCCC1` the entry was “inactive”.
